The values that follow come from PubChem BioAssay (NCI).

Experiment in all cases: NCI-60 one-dose screen, 48 h (100 = growth as untreated, 0 = no growth, -100 = all killed)
Settings in all cases: 10 µM unless noted

Assay [1] deals with T-47D breast.
For assay [2], the system named is BT-549 breast.
In assay [3] the test system is MDA-MB-435 melanoma.
The test system of assay [4] is SW-620 colon.
The test system of assay [5] is MCF7 breast.
Assay [6] has as its system HCT-116 colon.
In assay [7] the test system is HCC-2998 colon.
Assay [8] relates to KM12 colon.

Molecules are shown by their SMILES. About 83,000 compounds went through this panel and 20% of them were active in at least one assay; those are over-represented in the sample as a whole.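 Note: values are percent growth. 100 is the growth of untreated cells, values between 100 and 0 indicate rising inhibition; between -100 and 0 indicates cell death.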 A number with no mark means an inactive call. Activity calls are given as the source filed them. How the source made its calls: active means growth percent below 10; inactive means the rest.

Regarding `O=S(=O)(NCCNc1nccc(-c2c(-c3cccc(F)c3)nc3sccn23)n1)c1ccccc1`, the growth in assay [1] is 18.8%; in assay [2], 50.4%; in assay [3], 17.4%; in assay [4], 44.5%; in assay [5], 21.7%; in assay [6] it was 22.7%. Moreover, the growth is 66.4% in assay [7] and 28.8% in assay [8].
In the case of `CCCCCCNC(=O)Nc1ccc2cc3ccc(NC(=O)NCCCCCC)cc3nc2c1`, the growth in assay [1] was -24.8% (active); in assay [2], 89.4%; in assay [3], -83.6% (active); in assay [4], -78.1% (active); in assay [5], -57.4% (active); in assay [6], -18.9% (active). Moreover, the growth in assay [7] was -24.5% (active); in assay [8], 19.4%.
Regarding `Cc1cccc(NC(=O)Nc2ccc(-c3ccc4c(c3)NC(=O)/C4=C\c3ccc[nH]3)cc2)c1`, the growth in assay [1] was 39.1%; in assay [2], 102%; in assay [3], 78.8%; in assay [4], 73%; in assay [5] it was 15.3%; in assay [6], 72.7%. Besides, the figures for the growth in assay [7] and in assay [8] were 99% and 19.4%, respectively.
As to `Cn1ccnc1C(=O)/C=C/c1ccc(CC(=O)Nc2ccc(F)cc2)cc1`, the growth in assay [1] was 28.8%; in assay [2], 23.6%; in assay [3], 19.7%; in assay [4], 10.1%; in assay [5] it was 28%; in assay [6] it was 4.94% (active). The growth in assay [7] was 85.4%; in assay [8] it was 6.52% (active).
`COc1cc(NC(C)CCCNC(=O)CCC(=O)NCCCNCCCCCCCCNCCCNC(=O)CCC(=O)NCCCC(C)Nc2cc(OC)cc3cccnc23)c2ncccc2c1` (centres undefined): the growth in assay [1] was 7.63% (active); in assay [2] it was 95.2%; in assay [3], 70.7%; in assay [4] it was 78%; in assay [5] it was 34.6%; in assay [6], 52.5%. Further, the figures for the growth in assay [7] and in assay [8] were 69.5% and 82.1%, respectively.
Turning to `CCCCCN1C=C/C(=C\C(=O)N(C)c2ccc(OC(F)(F)F)cc2)c2ccccc21`, the growth is 88.3% in assay [1]; 109% in assay [2]; 105% in assay [3]; 98.1% in assay [4]; 88.7% in assay [5]; 74.3% in assay [6]. For the same compound, the growth in assay [7] is 106%; in assay [8], 102%.
For the compound `O=C(/C(=C/c1ccc([N+](=O)[O-])cc1)SCc1ccc(F)cc1)c1ccc(F)cc1`, the growth is 79.8% in assay [1]; 98.2% in assay [2]; 85% in assay [3]; -27.5% (active) in assay [4]; 9.8% (active) in assay [5]; -25.2% (active) in assay [6]. The growth in assay [7] is 88.4%; in assay [8], 59.8%.
With `COc1cc(NC(=O)CSc2nc3ccc(C)cc3c(=O)n2Cc2ccccc2)cc(OC)c1OC`, the growth in assay [1] was 22.8%; in assay [2], 53.3%; in assay [3], 67.3%; in assay [4], 81.3%; in assay [5], 71%; in assay [6], 43.4%. For the same compound, the results for the growth in assay [7] and in assay [8] were 76% and 57.9%, respectively.
On to `O=C(/C=C(/C=C/c1csc2ccccc12)OB(F)F)/C=C/c1csc2ccccc12`, for which the growth in assay [1] is 38.4%; in assay [2], 4.74% (active); in assay [3] it was -18.6% (active); in assay [4], 5.19% (active); in assay [5] it was 39.9%; in assay [6] it was -57.7% (active). The growth in assay [7] is 92%; in assay [8] it was 37.7%.
For `Fc1ccc(-c2cn3c(nc4ccccc43)c(-c3ccccc3)n2)cc1`, the growth in assay [1] is 86.2%; in assay [2], 105%; in assay [3], 98%; in assay [4], 95.8%; in assay [5], 92.8%; in assay [6], 89.1%. The growth is 98.9% in assay [7] and 92.1% in assay [8].
Consider `Cc1ccc(C(=O)/C(=C\c2ccc([N+](=O)[O-])cc2)S(=O)Cc2ccc(Cl)cc2)cc1` (centres undefined), for which the growth in assay [1] is -19.1% (active); in assay [2], 62%; in assay [3], 50.1%; in assay [4] it was 7.46% (active); in assay [5], 15.2%; in assay [6], -50.1% (active). Besides, the growth in assay [7] is 58.8%; in assay [8] it was 46.6%.
Regarding `CC1(C)CC(O)CCCCCCOc2c(CN)cccc2NC(=O)c2nc(cnc2N)-c2ccc(cc2)S1(=O)=O` (centres undefined), the growth in assay [1] is 66.2%; in assay [2], 28.2%; in assay [3], 20%; in assay [4], -6.55% (active); in assay [5], -16% (active); in assay [6], -63.6% (active). For the same compound, the growth was 28.6% in assay [7] and -10.7% (active) in assay [8].
For the compound `COC(=O)C1=C(C(=O)ON)C2C=CC1(C(Cc1ccccc1)Nc1ccccc1)O2` (centres undefined), the growth in assay [1] was -51.1% (active); in assay [2] it was 106%; in assay [3] it was 94.5%; in assay [4], -60% (active); in assay [5] it was 83.3%; in assay [6] it was -73.8% (active). Further, the growth was 93.6% in assay [7] and 103% in assay [8].
For `C/C(=N\NC(=O)CSc1nc2ccccc2c(=O)n1Cc1ccc(S(N)(=O)=O)cc1)c1ccc(F)cc1`, the growth in assay [1] was 96.7%; in assay [2], 112%; in assay [3], 104%; in assay [4], 104%; in assay [5] it was 96.1%; in assay [6], 102%. The results for the growth in assay [7] and in assay [8] were 112% and 105%, respectively.
Consider `COC(=O)N[C@H]1CCc2c(Cl)c(OC)c(OC)c(OC)c2-c2ccc(SC)c(=O)cc21`, for which the growth in assay [1] is 40.4%; in assay [2] it was -4.69% (active); in assay [3], -49.9% (active); in assay [4] it was 16.1%; in assay [5], 10.8%; in assay [6] it was 0.452% (active). Further, the growth in assay [7] was 21.5%; in assay [8], 1.72% (active).
Regarding `CCN(CC)c1ccc(/C=N/NC(=O)CSc2nc3ccccc3c(=O)n2Cc2ccc(S(N)(=O)=O)cc2)c(O)c1`, the growth in assay [1] was 6.32% (active); in assay [2], 33.6%; in assay [3], 13.8%; in assay [4] it was 21.4%; in assay [5], 13.3%; in assay [6], 21.5%. In addition, the growth in assay [7] was 20.3%; in assay [8] it was 15.2%.
For `CC(=O)Nc1cccc(-c2ccc3c(c2)NC(=O)/C3=C\c2ccc[nH]2)c1`, the growth in assay [1] is 17.7%; in assay [2], 43.2%; in assay [3], 25.6%; in assay [4], 37.9%; in assay [5], 17.8%; in assay [6], 37%. Besides, the growth is 57.1% in assay [7] and 14.5% in assay [8].
`CC(C)(C)CC(C)(C)n1nnnc1C(NC12CC3CC(CC(C3)C1)C2)c1ccccc1` (centres undefined): the growth was 73.5% in assay [1]; 93.2% in assay [2]; 98.3% in assay [3]; 98.9% in assay [4]; 88.9% in assay [5]; 66.8% in assay [6]. Also, the growth in assay [7] was 104%; in assay [8], 101%.
Turning to `N#Cc1c(-c2cccc([N+](=O)[O-])c2)nc(SCC(=O)c2ccc(Cl)cc2)[nH]c1=O`, the growth was 105% in assay [1]; 99.7% in assay [2]; 100% in assay [3]; 98.4% in assay [4]; 105% in assay [5]; 105% in assay [6]. Also, the growth in assay [7] was 106%; in assay [8], 99.4%.
`CCNC(=O)Oc1ccc(/C(=C(\C)c2ccccc2)c2ccc(OCCN3CCCCC3)cc2)cc1`: the growth was 24.1% in assay [1]; 65.2% in assay [2]; 65.5% in assay [3]; 59.1% in assay [4]; 25.8% in assay [5]; 40.5% in assay [6]. The growth in assay [7] was 84.9%; in assay [8], 50.8%.
With `O=S(=O)(NCCNc1nccc(-c2c(-c3cccc(O)c3)nc3occn23)n1)c1cccc(F)c1`, the growth in assay [1] was 73.7%; in assay [2] it was 104%; in assay [3], 34.3%; in assay [4], 115%; in assay [5] it was 57%; in assay [6], 70.4%. The growth was 129% in assay [7] and 88.2% in assay [8].
Turning to `CCCNC(=O)Oc1ccc(/C(=C(\C)c2ccccc2)c2ccc(OCCCN(C)C)cc2)cc1`, the growth in assay [1] was 33.3%; in assay [2] it was 83%; in assay [3] it was 63%; in assay [4], 90%; in assay [5], 21.7%; in assay [6], 54.2%. The growth in assay [7] was 64.8%; in assay [8] it was 67.2%.
Take `CCOC(=O)c1cc(C(=O)c2ccc(OC)cc2)n2ccc(/C=C/c3cc[n+](CC(=O)c4ccc(OC)cc4)cc3)cc12`: the growth in assay [1] was 36.3%; in assay [2], 86%; in assay [3], 77%; in assay [4] it was 5.72% (active); in assay [5], -62.6% (active); in assay [6], 3.01% (active). Moreover, the growth is 36.7% in assay [7] and 91.9% in assay [8].
Regarding `CC(=O)O[C@H]1Cc2c([nH]c3ccccc23)[C@@H](c2ccc(Cl)cc2)N1C(=O)CCNC(C)(C)C`, the growth was 74.3% in assay [1]; 53.7% in assay [2]; 70% in assay [3]; 61.1% in assay [4]; 34.3% in assay [5]; 20.8% in assay [6]. Further, the growth is 60.3% in assay [7] and 66.6% in assay [8].
Regarding `Cc1nc2sccn2c1-c1nc2sccn2c1/C=C1/C(=O)Nc2ccccc21`, the growth in assay [1] was 27.6%; in assay [2] it was 36%; in assay [3], -63.8% (active); in assay [4], 9.78% (active); in assay [5], 10.6%; in assay [6], 24.1%. Moreover, the growth was 66.8% in assay [7] and 12.5% in assay [8].
For the compound `Cc1cc(C(=O)/C=C/c2ccc[nH]2)ccc1-n1ccc(C(F)(F)F)n1`, the growth in assay [1] was 85%; in assay [2], -35% (active); in assay [3], 97.4%; in assay [4], 96.6%; in assay [5] it was 82.7%; in assay [6] it was 88.5%. Moreover, the growth was 108% in assay [7] and -14% (active) in assay [8].
In the case of `Cc1cc2c(c(C)c1Cl)C(=O)/C(=C/c1ccc(O)c(O)c1)O2`, the growth is 90.5% in assay [1]; 104% in assay [2]; 106% in assay [3]; 105% in assay [4]; 89.4% in assay [5]; 112% in assay [6]. Moreover, the growth in assay [7] is 112%; in assay [8] it was 109%.
For the compound `CCN1Cc2nc3sc(C)c(C)c3c(=O)n2C=C1C`, the growth in assay [1] was 37.1%; in assay [2], -5.48% (active); in assay [3] it was 48.1%; in assay [4], 15.6%; in assay [5], -41.8% (active); in assay [6], -24.9% (active). Besides, the growth was 81.2% in assay [7] and 14.5% in assay [8].
